Results from ChEMBL document CHEMBL1157539, “Thousands of chemical starting points for antimalarial lead identification” (Nature, 2010).

Key:
Assay type in all cases: functional
Plasmodium falciparum [1] = assay: GSK_TCMDC: Inhibition of Plasmodium falciparum 3D7 in whole red blood cells, using parasite LDH activity as an index of growth. Test compounds present at 2uM
Plasmodium falciparum [2] = assay: GSK_TCMDC: Inhibition of Plasmodium falciparum Dd2 in whole red blood cells, using parasite LDH activity as an index of growth. Test compounds present at 2uM
HepG2 = assay: GSK_TCMDC: Percent inhibition of human HepG2 cell line. Test compounds present at 10uM.

Structure (SMILES)	Inhibition (Plasmodium falciparum [1]) [%]	Inhibition (Plasmodium falciparum [2]) [%]	Inhibition (HepG2) [%]
CCc1cn2c3c(cc(C(=O)N[C@@H](Cc4ccccc4)[C@H](O)CNC4CCC4)cc13)N(C)S(=O)(=O)CC2	98	98	0
CCOC(=O)c1ccc(N2CCN(c3cc(Cl)ccc3C)CC2)c(NC(=O)Nc2ccc(Cl)c(Cl)c2)c1	99	99	10
Cc1cc(N[C@@H](Cc2ccccc2)C(=O)NCc2cccs2)nc(NCCc2cccnc2)n1.O=C(O)C(F)(F)F	84	38	10
CCCCCCN1CCC(NCc2ccc(C)cc2)CC1.O=C(O)C(F)(F)F	93	4	16
CCc1cn2c3c(cc(C(=O)N[C@@H](Cc4ccccc4)[C@H](O)CNCc4ccc(C)cc4)cc13)N(C)S(=O)(=O)CC2.O=CO	99	98	0
COc1ccc(Cn2c(Nc3cccc(C(F)(F)F)c3)nc3ccc(C(=O)NCCN4CCCC4)cc32)cc1Cl	100	6	14
Cc1cc(N(C)C)nc(Nc2ccc(NC(=O)c3ccccc3C)cc2)n1	93	16	0
O=C(NCC(CCN1CCC(c2c[nH]c3ccccc23)CC1)c1ccccc1)Nc1ccc(Cl)c(Cl)c1 (stereo not drawn)	100	53	46
COc1ccccc1/C=C/C(=O)NCCC1CCN(CCCCCNC(=O)/C=C/c2ccc(Cl)c(Cl)c2)CC1	94	0	34
COc1ccc2nccc([C@@H](O)CN3CCC(NCC4COc5ccccc5O4)CC3)c2c1.O=C(O)C(=O)O (stereo partly drawn)	98	94	17
O=C(Nc1ccc(F)c(Cl)c1)NC1CCN(c2ccnc3cc(Cl)ccc23)C1.O=C(O)C(F)(F)F (stereo not drawn)	100	74	37
O=C(Nc1ccc(-c2cccc(-c3nc4ccccc4[nH]3)c2)cc1)Nc1ccc(Cl)c(Cl)c1	100	80	61
Cc1cccc2nc(-c3ccc(-c4cccc(CN5CCCC5CN)c4)cc3)[nH]c12.O=C(O)C(F)(F)F (stereo not drawn)	91	32	7
COc1ccc(NC(=O)NC2CCN(CCCOc3cc(C)nc4ccccc34)CC2)cc1OC	97	9	3
C[C@H](Cc1ccc(OCCCOc2ccc(C[C@@H](C)NC[C@H](O)c3cccc(Cl)c3)cc2)cc1)NC[C@H](O)c1cccc(Cl)c1.Cl	99	92	99
O=C(Nc1ccc(C(F)(F)F)cc1)Nc1cccc([N+](=O)[O-])c1	100	98	20
CNC(=O)c1ccccc1Nc1nc(Nc2cccc(CS(C)(=O)=O)c2)ncc1C.O=CO	97	95	74
Cc1cccc(-c2cccc3c(NC(=O)N4CCc5cc6nccc(N7CCN8CCC[C@H]8C7)c6cc54)cccc23)n1.Cl	94	68	14
CCCN(CCC)C(=O)c1cc(C(=O)N[C@@H](Cc2ccccc2)[C@H](O)CNCc2cccc(OC)c2)cc(N2CCCCS2(=O)=O)c1	97	99	0
O=C(Nc1cccc(-c2nn3ncccc3c2-c2ccnc(Nc3ccccc3)n2)c1)c1c(F)cccc1F	98	96	51
Cl.N#Cc1ccc2c(c1)CN(CCC1CCC(NC(=O)c3cc4cnccc4[nH]3)CC1)CC2 (stereo not drawn)	97	28	13
O=C(NCc1ccccc1)OC1CNCCC1c1ccc(C(O)Cc2ccccc2)cc1.O=C(O)C(F)(F)F (stereo not drawn)	87	5	8
O=C(Nc1ccccc1)Nc1cccc(-c2ccc(-c3nc4cc(C(F)(F)F)ccc4[nH]3)cc2)c1	100	37	48
COc1ccc(C(=C(C)CC(C)C(=O)O)c2ccccc2)cc1 (stereo not drawn)	95	0	6
COC(=O)c1cccc(CNCc2cccc(-c3ccc(-c4nc5ccccc5[nH]4)s3)c2)c1.O=C(O)C(F)(F)F	93	59	0
COc1ccc(-c2ccc(NC(=O)c3cccc(Cl)c3)cc2)cc1CN(C)CCN(C)C.O=C(O)C(F)(F)F	100	35	22
